Experimental findings from PubChem BioAssay (NCATS) are described below.

Results filed as inconclusive are left out. The source made the active and inactive calls. Calls come from the whole dose curve; as a rule, active = well fitted cell-killing curve with a large enough effect; inconclusive = small, poorly fitted or top-dose-only effect, or effect the other way; inactive = no such curve, though single readings can be large or run the other way.
Potency is the fitted concentration of half-maximal effect.

A short description of this assay: Quantitative High-Throughput drug screen in 47 multiple myeloma cell lines against the NCATS MIPE library collection: VP6_DJ cell viability assay (AID 1919867). Note: nearly all actives have a fitted effect of over 40% in size. As to conditions: ATP luminescence, 48 h; series mostly up to 45.8 µM; viability (% of DMSO): at the top concentration. The source says: PI: Beverly A. Mock Ph.D.
Laboratory of Cancer Biology and Genetics,
Center for Cancer Research, National Cancer Institute,
National Institute of Health, Bethesda, Maryland
Drug resistance and disease progression are common in multiple myeloma (MM) patients, underscoring the need for new therapeutic combinations. […] We hypothesized that effective combinations would reduce MYC expression and enhance p16 activity. […] These preclinical data identify potentially useful drug combinations for evaluation in drug-resistant MM and reveal potential mechanisms of combined drug sensitivity.
Described herein is the primary MIPE qHTS used to cherrypick compounds. Validated compounds were then further tested for potential synergistic activiy.
[1] Peat TJ, Gaikwad SM, Dubois W, Gyabaah-Kessie N, Zhang S, Gorjifard S, Phyo Z, Andres M, Hughitt VK, Simpson RM, Miller MA, Girvin AT, Taylor A, Williams D, D'Antonio N, Zhang Y, Rajagopalan A, Flietner E, Wilson K, Zhang X, Shinn P, Klumpp-Thomas C, McKnight C, Itkin Z, Chen L, Kazandijian D, Zhang J, Michalowski AM, Simmons JK, Keats J, Thomas CJ, Mock BA. Drug combinations identified by high-throughput screening promote cell cycle transition and upregulate Smad pathways in myeloma. Cancer Lett. 2023 Aug 1;568:216284. doi: 10.1016/j.canlet.2023.216284. Epub 2023 Jun 24. PMID: 37356470; PMCID: PMC10408729.
SEQUENCE No. (e.g., 1, 2, 3, etc.); […] (e.g., Cells, Incubation, Reagent, etc.); VALUE and DESCRIPTION.
1; Cells; 5 uL; white, solid bottom 1536-well Greiner assay plate.
2; Compounds; 23 nL; Kalypsis pin tool (Wako USA) equipped with a 1536-well pin head to transfer to the assay plates.
3; Incubation; 48 hours; 37C incubation.
4; Reagent;5uL; CellTiter Glo (Promega).
5; Detector; 425V; Luminescence; Viewlux PerkinElmer.
NOTES (numbers refer to Sequence numbers above)
1. The cell-based screening methods employed in this study were like those previously published. Briefly, the corresponding myeloma cell lines were screened in 1,536-well plates with 500 cells, 5-uL per well for inhibition of cell viability (assessed by measuring ATP levels with CellTiterGlo).
2. NCATS MIPE 4.0 library of approved and investigational drugs were added using the Kalypsis pin tool. Wells treated with DMSO only for 100% viability and media only for 0% viability were used as controls.
3. The assay plates were covered and incubated for 48 hours in a 37C, 5% CO2 incubator with controlled humidity.
4. After 48 hours, CellTilter-GloTM luminescent substrate mix (Promega) reagent was added to the assay plate and plates we incubated for 5 min at room temperature.
5. Signal was measured as median relative luminescence units on a ViewLux (PerkinElmer) multiplate reader.
[1] Heske CM, Davis MI, Baumgart JT, Wilson K, Gormally MV, Chen L, Zhang X, Ceribelli M, Duveau DY, Guha R, Ferrer M, Arnaldez FI, Ji J, Tran HL, Zhang Y, Mendoza A, Helman LJ, Thomas CJ. Matrix Screen Identifies Synergistic Combination of PARP Inhibitors and Nicotinamide Phosphoribosyltransferase (NAMPT) Inhibitors in Ewing Sarcoma. Clin Cancer Res. 2017 Dec 1;23(23):7301-7311. doi: 10.1158/1078-0432.CCR-17-1121. Epub 2017 Sep 12. PMID: 28899971; PMCID: PMC6636827.
On to `Nc1nc(Cl)nc2c1ncn2[C@H]1C[C@H](O)[C@@H](CO)O1`, for which the Potency was 3.72 µM (active).
Consider `Nc1ncn([C@H]2C[C@H](O)[C@@H](CO)O2)c(=O)n1`, for which the “viability (% of DMSO)” value was 128% (inactive).
On to `COc1ccccc1N1CCN(CCN(C(=O)C2CCCCC2)c2ccccn2)CC1`, for which the Potency is 5.9 µM (active).
Turning to `COC(=O)C1=C(C)NC(C)=C(C(=O)OC(C)C)C1c1cccc2nonc12` (stereo not given), the Potency is 26.4 µM (active).
In the case of `Cc1ccc(C)c(OCCCC(C)(C)C(=O)O)c1`, the Potency was 7.43 µM (active).
Regarding `CC(C)(S)[C@@H](N)C(=O)O`, the “viability (% of DMSO)” value was 130% (inactive).
On to `CCc1nc(N)nc(N)c1-c1ccc(Cl)cc1`, for which the Potency was 3.32 µM (active).
For `O=c1ccc2ccc(O)c(O)c2o1`, the Potency was 11.8 µM (active).
As to `O=C(c1ccccc1)c1ccc2n1CCC2C(=O)O` (stereo not given), the Potency was 9.35 µM (active).
With `Nc1cccc2c1CN(C1CCC(=O)NC1=O)C2=O` (stereo not given), the Potency was 4.81 µM (active).
As to `CN(C)CCCC1(c2ccc(F)cc2)OCc2cc(C#N)ccc21` (stereo not given), the “viability (% of DMSO)” value is 87.4% (inactive).
In the case of `Cn1c(NCCN(CCO)CCCc2ccc([N+](=O)[O-])cc2)cc(=O)n(C)c1=O`, the Potency was 18.7 µM (active).
Take `COC(=O)N[C@H](C(=O)N[C@@H](Cc1ccccc1)[C@@H](O)CN(Cc1ccc(-c2ccccn2)cc1)NC(=O)[C@@H](NC(=O)OC)C(C)(C)C)C(C)(C)C`: the Potency was 20.9 µM (active).
With `CN(C)C(=O)[C@H](O)[C@H](Cc1ccccc1)NC(=O)c1cc2cc(Cl)ccc2[nH]1`, the Potency was 7.43 µM (active).
For the molecule `CC(=O)N1CCN(c2ccc(OC[C@H]3CO[C@](Cn4ccnc4)(c4ccc(Cl)cc4Cl)O3)cc2)CC1`, the Potency is 11.8 µM (active).
Take `Cc1nc(Nc2ncc(C(=O)Nc3c(C)cccc3Cl)s2)cc(N2CCN(CCO)CC2)n1`: the Potency is 0.0662 µM (active).
As for `O=P(O)(O)C(O)(Cn1ccnc1)P(=O)(O)O`, the Potency was 6.45 µM (active).
Turning to `COc1ccc(C2(C#N)CCC(C(=O)O)CC2)cc1OC1CCCC1` (stereo not given), the Potency is 16.6 µM (active).
For `Cc1ccc(S(=O)(=O)NC(=O)NN2CC3CCCC3C2)cc1` (stereo not given), the Potency is 23.5 µM (active).
As for `CC1(C)C(=O)N(CCN2CCC(C(=O)c3ccc(F)cc3)CC2)c2ccccc21`, the Potency was 4.18 µM (active).
With `CCCCN(CCCC)CCC(O)c1cc2c(Cl)cc(Cl)cc2c2cc(C(F)(F)F)ccc12` (stereo not given), the Potency is 18.7 µM (active).
As for `CCN(CCO)CCCC(C)Nc1ccnc2cc(Cl)ccc12` (stereo not given), the “viability (% of DMSO)” value was 137% (inactive).
In the case of `Cc1nccn1CC1CCc2c(c3ccccc3n2C)C1=O` (stereo not given), the “viability (% of DMSO)” value was 107% (inactive).
For `O=C(CCc1ccc(O)cc1)c1c(O)cc(O)cc1O`, the Potency is 0.418 µM (active).
With `O=c1oc2cc(O)ccc2s1`, the “viability (% of DMSO)” value is 115% (inactive).
With `CCN(CC)C(=S)SSC(=S)N(CC)CC`, the Potency is 0.001 µM (active).
As to `CC1(C)CCC(C)(C)c2cc(NC(=O)c3ccc(C(=O)O)cc3)ccc21`, the Potency is 18.7 µM (active).
Take `Clc1ccc(C(Cn2ccnc2)OCc2ccc(Sc3ccccc3)cc2)c(Cl)c1` (stereo not given): the Potency is 20.9 µM (active).
For `CC1(C)NC(=O)N(c2ccc([N+](=O)[O-])c(C(F)(F)F)c2)C1=O`, the “viability (% of DMSO)” value is 147% (inactive).
As to `CCC1=C(C)CN(C(=O)NCCc2ccc(S(=O)(=O)NC(=O)NC3CCC(C)CC3)cc2)C1=O` (stereo not given), the “viability (% of DMSO)” value is 142% (inactive).
Consider `Cc1ccc(Nc2nccc(N(C)c3ccc4c(C)n(C)nc4c3)n2)cc1S(N)(=O)=O`, for which the Potency is 16.6 µM (active).
Consider `O=C(NCCO[N+](=O)[O-])c1cccnc1`, for which the “viability (% of DMSO)” value was 111% (inactive).
On to `CCCCC(CC)COC(=O)C(C#N)=C(c1ccccc1)c1ccccc1` (stereo not given), for which the “viability (% of DMSO)” value is 138% (inactive).
Turning to `Oc1ccc2ccccc2c1SSc1c(O)ccc2ccccc12`, the Potency was 16.6 µM (active).
As to `Nc1nc(OCc2ccccc2)c2[nH]cnc2n1`, the Potency is 7.43 µM (active).
As for `N[C@@H](Cc1cc(I)c(Oc2cc(I)c(O)c(I)c2)c(I)c1)C(=O)O`, the “viability (% of DMSO)” value is 120% (inactive).
With `Clc1ccc(C(Cn2ccnc2)OCc2c(Cl)cccc2Cl)c(Cl)c1` (stereo not given), the Potency was 16.6 µM (active).
As for `Oc1ccc(OCc2ccccc2)cc1`, the “viability (% of DMSO)” value is 133% (inactive).
Still for that read-out and setting: the same measure for `CCCCCCCCCCCCCCCCCCCCCCO`: 109% (inactive).
Consider `Oc1ccc(-c2nc(-c3ccc(F)cc3)c(-c3ccncc3)[nH]2)cc1`, for which the Potency is 16.6 µM (active).
